Rows were chosen to be rich in hits. Some 3.5% of all compounds tested hit in one or more screens of this group.
FBW7 activator – human FBW7 E3 ligase activation, primary screen | AID 1259310 | Q969H0 | actives 0.13% (n = 650,000) | normalized activity (activation), % at 26.1 µM | AlphaScreen FBW7–phospho-cyclin E peptide binding, activator screen; in the data active = normalized activity above about 1.9%;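 also: purified mutant Fbw7 with reduced substrate affinity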
Target sequence (Q969H0 whole entry, looked up): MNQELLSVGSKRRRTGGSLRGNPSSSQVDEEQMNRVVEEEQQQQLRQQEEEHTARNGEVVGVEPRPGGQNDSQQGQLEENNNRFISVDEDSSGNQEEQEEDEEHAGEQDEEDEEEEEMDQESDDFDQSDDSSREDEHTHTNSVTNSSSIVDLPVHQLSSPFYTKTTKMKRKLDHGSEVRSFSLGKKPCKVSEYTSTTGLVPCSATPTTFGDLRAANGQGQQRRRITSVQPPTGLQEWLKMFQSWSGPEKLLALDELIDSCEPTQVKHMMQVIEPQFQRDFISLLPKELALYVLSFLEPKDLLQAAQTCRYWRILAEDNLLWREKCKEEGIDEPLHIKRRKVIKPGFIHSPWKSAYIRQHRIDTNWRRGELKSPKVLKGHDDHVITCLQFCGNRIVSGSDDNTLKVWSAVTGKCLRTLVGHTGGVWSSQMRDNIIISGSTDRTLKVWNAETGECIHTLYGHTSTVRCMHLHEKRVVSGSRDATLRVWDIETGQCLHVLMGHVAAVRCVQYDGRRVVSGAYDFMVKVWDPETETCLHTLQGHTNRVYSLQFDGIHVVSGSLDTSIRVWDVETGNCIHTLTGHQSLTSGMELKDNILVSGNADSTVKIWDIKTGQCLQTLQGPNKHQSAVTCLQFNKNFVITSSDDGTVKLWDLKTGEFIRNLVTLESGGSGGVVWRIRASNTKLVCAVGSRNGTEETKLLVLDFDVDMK
TEAD-YAP block – TEAD-YAP interaction inhibition; actives 1.4% (n = 640,000); AID 1259422; inhibition, % at 9.12 µM; HEK-TIYL cells, TEAD-Gal4/YAP UAS-luciferase luminescence; in the data active = inhibition above about 32%;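 also: 0% = median of test compound wells and 100% = reference inhibitor wells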
GPR151 ag – human GPR151 activation | PathHunter beta-arrestin GPR151 cells, luminescence | activation, % at 11.2 µM | actives 1% (n = 650,000) | Q8TDV0; in the data active = activation above about 4.9%;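 also: 0% = median of compound wells and 100% = cells with positive control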
MITF primary – human MITF inhibition, primary screen; O75030; actives 0.91% (n = 650,000); inhibition, % at 2.6 µM; AlphaScreen MITF homodimerization, bead proximity signal; in the data active = inhibition above about 50%;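 also: 0% = vehicle wells with protein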
* marks the source's active call; other numbers are inactive results; . = no result shown.

SMILES	FBW7 activator	TEAD-YAP block	GPR151 ag	MITF primary
CCOCCCNC(=O)Nc1ccc(Cl)cc1	0	-8	-1	8
CCN(CC)CCNC1=C(Cl)C(=O)c2ccccc2C1=O	0	46*	-2	2
COc1cccc2c1C(=O)c1c(O)c3c(c(O)c1C2=O)C[C@@](O)(C(=O)CO)C[C@@H]3O[C@H]1C[C@H](N)[C@H](O)[C@H](C)O1	0	92*	-3	44
CC(=O)Oc1cccc2ccc(/C=C/c3cc4c(cc3Cl)OCO4)nc12	0	-23	0	15
O=C(c1cccs1)N1CCCC(c2nc(-c3ccncc3)ncc2-c2ccccc2)C1 (centres undefined)	0	51*	1	-6
O=C(Nc1ccc(-c2cn3ccccc3n2)cc1)c1ccccc1	1	-25	-6	19
COc1ccc(Cl)cc1S(=O)(=O)N1CCN(c2ccc(C)cc2)CC1	0	1	-1	2
CCNc1ccc(C(=O)NN)cc1[N+](=O)[O-]	0	35*	2	0
CCC(=O)N1c2ccccc2C(=C2SC(C(=O)OC)=C(C(=O)OC)S2)C(=S)C1(C)C	0	3	-1	24
CCc1ccc(C2=CC(c3cc(OC)c(OC)c(OC)c3)n3ncnc3N2)cc1 (centres undefined)	0	65*	-1	8
Cc1nc2c(c(C)nn2C(C)(C)C)c(C)c1CCC(=O)N1CCCCC1	0	35*	0	13
C=CCn1c(-c2ccc(C)cc2)csc1=Nc1ccc(NC(C)=O)cc1	0	50*	-1	27
COc1cc(/C=N/Nc2ncnc(N)c2[N+](=O)[O-])ccc1O	-1	34*	-10	10
CC(Cc1ccc2c(c1)OCO2)CN1CCC2(CC1)CC2C(=O)NCc1ccncc1 (centres undefined)	0	2	-2	17
COc1ccc(C2CC(=O)C=C(Nc3ccc(Cl)cc3)C2)cc1 (centres undefined)	0	-8	-1	-4
c1ccc(-c2cn3nc(-c4ccccc4)sc3n2)cc1	0	44*	-1	6
NC(=O)/C(=N\O)c1nc(-c2ccc(Cl)cc2)cs1	0	32*	-2	21
COc1ccc(CN2CCN(Cc3ccc(C#CC(C)(C)O)cc3)CC2CCO)c(F)c1 (centres undefined)	0	5	2	-2
COc1cccc(/C=N/NC(=O)c2ccc(O)cc2O)c1O	-1	42*	-1	31
COC(=O)CSc1nnc(-c2ccncc2)n1C	0	-6	0	11
COc1cccc(Nc2nc(N3CCN(C)CC3)nc3c2cnn3C)c1	1	43*	4	18
O=C(CN1CCN(c2ccccc2F)CC1)Nc1cc(C(F)(F)F)ccc1Cl	0	-1	0	4
COc1cccc(-c2nc3ccccc3c(=O)n2NC(=O)c2c(F)cccc2F)c1	0	-4	0	9
CCc1ccc(-c2nc(CSCC(=O)NCCN(C)C)c(C)o2)cc1	0	38*	-1	18
COc1cccc(N2C[C@@H]3C[C@@H](c4cnn(-c5ccccc5)c4)N4CCC[C@@]34C2=O)c1	0	37*	1	-2
SMILES	FBW7 activator	TEAD-YAP block	GPR151 ag	MITF primary
O=C(CSc1nnc2c(n1)[nH]c1ccccc12)Nc1ccc(Br)cc1	0	2	-1	-3
COc1ccc(C(=O)N/N=C/c2ccc(O)cc2O)cc1	0	8	-1	48
CC(C)(C)c1ccccc1Nc1ncnc2sccc12	0	2	1	-8
COc1ccc(OC)c(CN2CCN(C(=O)c3c(OC)cccc3OC)CC2)c1	0	1	1	32
CCC(=O)Nc1sc2c(c1C(=O)N1CCCCC1)CCC(C)C2 (centres undefined)	0	8	0	6
CCc1ccc(N2COc3ccc4c(C)cc(=O)oc4c3C2)cc1	0	7	-1	6
Nc1ccc2nc(-c3cccc(O)c3)[nH]c2c1	0	42*	-3	-3
Cc1cc[n+]2cc(C)n(Cc3cccc(F)c3)c2c1	1	41*	0	9
CCOC(=O)C1=C(c2ccccc2)S/C(=C2/C(=S)C(C)(C)Nc3cc(OCC)ccc32)S1	0	8	0	6
COC(=O)c1cc(NC(=O)C23CCC(C)(C(=O)C2=O)C3(C)C)cc(C(=O)OC)c1 (centres undefined)	0	3	2	59*
Cc1ccc(-c2nc(CSCC(=O)N3CCN(c4ccccn4)CC3)c(C)o2)cc1	0	40*	1	-10
CCCCC(=O)Nc1sc2c(c1C#N)CCN(C(C)=O)C2	0	43*	0	7
Cc1ccccc1NC(=O)c1cccc(S(=O)(=O)Nc2cccc(F)c2)c1	0	6	1	5
C/C(=N\Nc1nnc2c(n1)[nH]c1ccccc12)c1ccccn1	0	3	-1	16
O=C(Nc1c2c(nn1-c1ccc(Cl)cc1)CSC2)c1ccc(S(=O)(=O)N2CCCC2)cc1	0	8	-1	6
COc1ccc(Cc2cnc(NC(=O)CCl)s2)cc1	1	23	1	11
CCOc1cccc2c1OC1(CCCCC1)N1N=C(c3cccc(OC)c3)CC21 (centres undefined)	0	27	0	-8
COc1ccc(-c2csc(/C(C#N)=C/Nc3ccccc3OC)n2)cc1	0	1	0	4
N[C@H](Cc1cccc(Cl)c1)c1nc2ccc(-c3cn[nH]c3)cc2c(=O)[nH]1	-1	69*	0	-9
Cc1ccccc1NC(=O)CSC1=C(C#N)C(c2ccco2)C2=C(CCCC2=O)N1 (centres undefined)	0	45*	0	13
Cc1ccc(S(=O)(=O)NCc2ccncc2)cc1	0	41*	0	1
COc1ccc(N/N=C(\C#N)C(=N)SCc2ccccc2)cc1	0	33*	1	3
O=C(Nc1ccc(Cl)c(Cl)c1)c1cc2nc(-c3cccs3)cc(C(F)(F)F)n2n1	0	0	-2	-3
O=C(Nc1cccnc1)Nc1cccc(F)c1	0	-7	-1	8
CCSc1nc(O)cc(=O)n1-c1ccccc1OC	0	10	-1	11
CCCCC[C@H](O)/C=C/[C@H]1C=CC(=O)[C@@H]1C/C=C\CCCC(=O)O	.	.	1	-3
CC(C)OCCCNC(=O)CN(C)c1nnc(N2CCCC2=O)s1	0	-2	3	-4

Compound activity (PubChem)
